Data on 42 molecules can be found in ChEMBL document CHEMBL4888484, “Replenishing the malaria drug discovery pipeline: Screening and hit evaluation of the MMV Hit Generation Library 1 (HGL1) against asexual blood stage Plasmodium falciparum ,using a nano luciferase reporter read-out” (2022).

Hit rate of the full screen: of about 150,000 compounds, about 540 (0.36%) showed an effect of 50% or more. Shown is part of a subset that was picked to be rich in strong results.

This assay concerns Plasmodium falciparum. Nature of the assay: Primary screen in NF54 nanoGlo assay, in single point, at 2uM, 72h; a lower Z score goes with more inhibition. The conditions noted are these: timepoint 72 hour. It counts as functional, Erythrocyte.
In general, % Inhibition refers to the relative decrease from the control value, in per cent. Regarding `CN(C)c1cncc(-c2cc(O)cc(CC[C@H]3CCCCN3)c2)n1`, the “% Inhibition” value was determined as -2% and the Z score is recorded as 0.33.
Consider `COc1ccc(NC(=O)C2(N(Cc3nc(-c4ccccc4)cs3)C(=O)Cn3nnc4ccccc43)CCCCC2)cc1`, for which the “% Inhibition” value was found to be 55% and the Z score is recorded as -6.2.
With `Cc1cccc(-n2c(=O)[nH]c3nc(N4CCCC4)ncc3c2=O)c1C`, the “% Inhibition” value is on record as -4% and the Z score is listed as 0.62.
The matching figures for `Cc1cccc(N2C(=O)C3C4C=CC(C4=C4CCCCC4)C3C2=O)c1` (centres undefined): 0% and 0.03.
Regarding `COC1(C)CCN(C(=O)c2ccon2)CC1`, the “% Inhibition” value is -4% and the Z score is listed as 0.52.
The matching figures for `COc1ccc(Nc2nc(COC(=O)Cn3cnc4c3c(=O)n(C)c(=O)n4C)cs2)cc1`: -6% and 0.88.
The matching figures for `Cc1cc(CC(=O)N[C@@H](C)c2nc(-c3cccnc3)cs2)no1`: -5% and 0.5.
With `COc1ccc(CN(Cc2ccncc2)CC2CCN(C3CCN(C)CC3)CC2)c(F)c1`, the “% Inhibition” value was 88% and the Z score is on record as -10.13.
Consider `CC(C)c1nccn1CCC(=O)Nc1ncn(C2CCCCC2)n1`, for which the “% Inhibition” value is 50% and the Z score is listed as 1.4.
In the same order, the values of `CC(C)(Oc1cc2c(cc1-c1cncc(C3CC3)c1)CCO2)C(=O)O` are -1% and 0.1.
In the same order, the values of `O=C(N[C@H]1CCc2ncccc2C1)c1cccc(B(O)O)c1` are -4% and 0.45.
In the same order, the values of `CCCN(CCC)C(=O)c1cc(F)ccc1OC` are -10% and 1.09.
In the case of `Cn1cc(NC(=O)c2cc3ccccc3o2)ccc1=O`, the “% Inhibition” value was -4% and the Z score worked out at 0.73.
In the same order, the values of `Cc1cc(C(=O)Nc2cccc(C(F)(F)F)c2)cc2c1N(C)S(=O)(=O)c1ccccc1-2` are -3% and 0.47.
In the same order, the values of `COc1nc(-c2cccc(C(=O)NCC3CCOCC3)c2)ncc1F` are 70% and -12.03.
In the case of `Cc1cc(NC(=O)c2ccccn2)n(-c2nc3ccccc3o2)n1`, the “% Inhibition” value is listed as 89% and the Z score is recorded as -10.15.
In the same order, the values of `Cn1c(-c2ccc(Br)cc2)cn2cc(-c3ccc(Cl)cc3)nc12` are 44% and 0.7.
With `CCC[C@H]1CN(C(=O)c2cccc3cn[nH]c23)CCN1CCOC`, the “% Inhibition” value is on record as 4% and the Z score is reported as -0.6.
In the same order, the values of `C[C@]1(C(=O)Nc2cn[nH]c2)CCCN(C(=O)c2ccccc2)C1` are -8% and 1.66.
Take `Cc1cc(C)cc(-c2cc3nc(C)cc(N4CCC(C(=O)Nc5ccc(C)c(Cl)c5)CC4)n3n2)c1`: the “% Inhibition” value is listed as 36% and the Z score is given as 1.15.
The matching figures for `COc1ccccc1COC(=O)Nc1c(C)nn(C)c1Cl`: 2% and -0.32.
The matching figures for `O=C(Nc1cnc2c(c1)COCC2)c1cccc(OC(F)F)c1`: -1% and 0.19.
In the same order, the values of `CC(C)c1noc(CN2CC[C@H](NC(=O)c3ccccn3)[C@@H](O)C2)n1` are -2% and 0.42.
As for `Cn1cc(N2C[C@@H](C(=O)NCC=Cc3cccnc3)CCC2=O)cn1`, the “% Inhibition” value is listed as -4% and the Z score is recorded as 0.63.
The matching figures for `c1csc([C@@H]2CN(c3ncnc4sccc34)CCO2)n1`: 5% and -0.74.
The matching figures for `CCCCn1c(NC(=O)c2ccccc2)c(S(=O)(=O)c2ccc(C)cc2)c2nc3ccccc3nc21`: 0% and -0.03.
In the case of `Cc1cccn(CC(=O)N2CCC(=O)[C@@H](C)C2)c1=O`, the “% Inhibition” value is on record as 2% and the Z score was found to be -0.36.
The matching figures for `Clc1ccc(C[n+]2ccc(-c3nc4ccccc4o3)cc2)c(Cl)c1`: 79% and -11.4.
The matching figures for `COc1ccc(-n2c(-c3sc(Nc4ccc(Cl)cc4)nc3C)nc3ccccc3c2=O)cc1`: -3% and 0.38.
The matching figures for `C=CC[C@]1(C(=O)O)CCCN(Cc2c(C)nn(CC)c2C)C1`: -6% and 1.
Regarding `c1ccn2cc(Cc3nc(C4CC4)cs3)nc2c1`, the “% Inhibition” value was 5% and the Z score was -0.54.
Consider `Cn1nccc1/C=C1\CC2C3CCc4cc(O)ccc4C3CCC2(C)C1O` (centres undefined), for which the “% Inhibition” value is 54% and the Z score is recorded as -6.08.
The matching figures for `CCc1ccc(NC(=O)[C@H](C)N2CCC(NS(=O)(=O)c3cccs3)CC2)cc1`: 76% and -7.11.
In the same order, the values of `Cc1ccc(C)c(C(=O)Nc2cnc(-n3nc(C)cc3C)nc2)c1` are 5% and -0.75.
For the molecule `Cn1cncc1CC(=O)Nc1ccnc(NC(=O)OC(C)(C)C)c1`, the “% Inhibition” value was 94% and the Z score is given as -14.52.
In the same order, the values of `COc1ccc(-c2cc3nc(C)cc(N4CCC(C(=O)NCc5ccccc5)CC4)n3n2)cc1` are 4% and -0.42.
Consider `CCC(CC)C(=O)N(Cc1ccc(-c2ccc(Cl)cc2)o1)[C@H]1CCS(=O)(=O)C1`, for which the “% Inhibition” value was determined as -7% and the Z score is reported as 0.86.
As to `CN(C)c1nc(N)cc(-c2ccc(-n3cccn3)cc2)n1`, the “% Inhibition” value amounted to -1% and the Z score is 0.21.
The matching figures for `CCN=C(NCc1noc(C)n1)NCc1ccccc1OC(C)(C)C`: -6% and 0.55.
On to `O=C(Nc1cccc2c1CCCC2)c1cccc(S(=O)(=O)N2CCCCC2)c1`, for which the “% Inhibition” value is on record as -16% and the Z score came to 1.73.
Consider `Cc1cccc(C(NC(=O)[C@@H]2CCCO2)C(F)(F)F)c1` (some centres undefined), for which the “% Inhibition” value is recorded as -6% and the Z score stood at 0.81.
For `CC(C)c1cc(CN(Cc2cc(C(C)C)c(O)c(C(C)C)c2)C2CCCCC2)cc(C(C)C)c1O`, the “% Inhibition” value was 95% and the Z score is listed as -12.83.
